Assay outcomes: PubChem BioAssay, several laboratories
CD11b adhes enh: CD11b/CD18-fibrinogen binding enhancement; K562 CD11b/CD18 adhesion to fibrinogen, ATPlite luminescence; activation, % at 10 µM; actives 0.07% (n = 93,000); AID 1499;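 active = 10 µM primary screen giving 50% or more activity, confirmed by 40% or more on retest at that dose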
CD11b adhes inh: blocks human CD11b/CD18 adhesion to fibrinogen. inhibition, % at 10 µM. P05107+P11215. actives 0.54% (n = 93,000). K562 CD11b/CD18 adhesion to fibrinogen, ATPlite luminescence; Mn2+ added to activate the integrin;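 active = primary inhibition of 50% or more at 10 µM, then 40% or more on retest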
Pyk2 oligo antag: blocks oligomerization of human Pyk2 in cells; Q14289; Q293 cells, Pyk2 FERM NanoBiT luminescence; stronger effect = lower value; actives 0.83% (n = 99,000); AID 1347419; z-score (the deposit names both 25 µM and 10 µM);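 active = Z-score of -3 or lower, scaled per plate to the spread of control and sample wells; inactive = z-score above -3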;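 note: negative z-score means lost luminescence so less FERM oligomerization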
Target sequence (Q14289 whole entry, looked up): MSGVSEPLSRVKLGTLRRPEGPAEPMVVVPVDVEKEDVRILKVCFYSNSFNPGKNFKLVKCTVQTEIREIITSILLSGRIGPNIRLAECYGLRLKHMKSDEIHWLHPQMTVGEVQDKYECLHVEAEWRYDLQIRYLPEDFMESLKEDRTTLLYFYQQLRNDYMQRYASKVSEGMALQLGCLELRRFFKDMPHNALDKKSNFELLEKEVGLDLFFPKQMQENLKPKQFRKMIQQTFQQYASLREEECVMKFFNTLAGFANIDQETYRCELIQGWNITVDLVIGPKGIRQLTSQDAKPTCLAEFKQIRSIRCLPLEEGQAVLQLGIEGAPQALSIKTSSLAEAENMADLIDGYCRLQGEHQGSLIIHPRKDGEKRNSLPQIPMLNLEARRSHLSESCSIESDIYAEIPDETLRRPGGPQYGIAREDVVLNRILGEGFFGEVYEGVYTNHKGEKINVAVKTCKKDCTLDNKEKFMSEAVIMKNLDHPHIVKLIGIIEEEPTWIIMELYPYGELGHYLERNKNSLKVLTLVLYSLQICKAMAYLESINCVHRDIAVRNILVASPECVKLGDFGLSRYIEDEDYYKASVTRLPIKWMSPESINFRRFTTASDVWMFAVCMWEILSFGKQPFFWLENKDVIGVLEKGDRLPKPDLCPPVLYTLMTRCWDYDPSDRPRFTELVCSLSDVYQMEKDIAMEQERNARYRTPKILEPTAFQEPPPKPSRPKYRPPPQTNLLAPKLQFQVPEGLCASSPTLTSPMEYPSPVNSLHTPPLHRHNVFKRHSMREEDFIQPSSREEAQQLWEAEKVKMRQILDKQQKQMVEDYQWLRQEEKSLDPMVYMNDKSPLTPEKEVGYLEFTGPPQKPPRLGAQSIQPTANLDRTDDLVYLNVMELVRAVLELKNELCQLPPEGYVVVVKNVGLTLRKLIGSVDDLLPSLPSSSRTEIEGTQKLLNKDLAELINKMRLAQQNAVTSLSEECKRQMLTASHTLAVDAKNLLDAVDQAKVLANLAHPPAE
MRP-1 activ: MRP-1 activation. H69AR cells + doxorubicin, viability rescue, CellTiter-Glo. actives 0.61% (n = 140,000). viability increase, % at 10 µM. AID 799;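 active = viability gain under doxorubicin at or above a set limit, the compound median plus 3 SD, cut at about 4.7% in these data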;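 note: MRP-1 overexpressing cells given doxorubicin 25 µM after compound pretreatment; 18-22 h compound pretreatment then 72 h with doxorubicin before readout; 0% = doxorubicin-only wells and 100% = vehicle-treated cells without doxorubicin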
MRP reversal: MRP-mediated drug resistance reversal; H69AR cells + 2 uM doxorubicin, CellTiter-Glo, 72 h; differential viability (reversal), % at 10 µM; actives 0.04% (n = 85,000); AID 602;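 active = viability drop by adding the cancer drug above about 55%, with treated viability meeting a 40% cutoff, limit read from the data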;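 note: viability without doxorubicin minus viability with 2 µM doxorubicin for each compound; larger differential means the compound sensitizes cells more to doxorubicin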
Cav32 inh: inhibitors of human Cav3.2 T-type calcium channel | B-score at 10 µM | O95180 | actives 4% (n = 100,000) | Cav3.2-expressing cells, Fluo-4 calcium fluorescence FDSS; stronger effect = lower value;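 active = single-dose well whose peak fluorescence ratio is a statistical outlier from its plate by either plate-standardised score or position-corrected B-score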
* = called active by the depositor; x = no result shown. Sampled rows, rich in hits. Any-hit rate of the full collection: about 4.1%.

SMILES	CD11b adhes enh	CD11b adhes inh	Pyk2 oligo antag	MRP-1 activ	MRP reversal	Cav32 inh
Cn1c(CN2CCCCC2)nc2cc(NC(=O)c3ccccc3)ccc21	3	-16	1.1	-2	-2	0.61
COC(=O)c1cc(COC(=O)c2ccc3ccccc3n2)oc1C	-5	26	1.2	-1	0	0.01
CCOC(=O)c1[nH]c2ccc(OC)cc2c1NC(=O)CN1CCSCC1	-2	-4	1.7	-1	22	0.64
CCCn1c(CN(C)Cc2ccccc2)nc2c1c(=O)n(C)c(=O)n2C	x	x	3	0	-7	-0.31
Cc1ccc(S(=O)(=O)NCC(=O)N(CC(=O)NCc2ccco2)Cc2ccc3c(c2)OCO3)cc1	0	-2	-0.29	-1	28	-5.1*
COc1cccc(NC(=O)C2CCN(Cc3cnn(-c4ccccc4)c3-n3cccc3)CC2)c1	-4	6	-0.9	-1	-21	-10*
CCOC(=O)C1Cn2c(nc3c(c2=O)C2(CCCC2)Cc2ccccc2-3)S1 (stereo unspecified)	0	5	-1.5	-2	-9	-5.4*
Cc1nnc(NC(=O)CSc2cn(CCNC(=O)c3ccccc3)c3ccccc23)s1	-1	-2	x	-2	6	-2.1
CCOC(=O)N1CCC(NS(=O)(=O)c2ccc3c(c2)C(C)(C)C(=O)N3C)CC1	x	x	0.01	-1	8	-0.52
Clc1cccc(Cl)c1COn1nnc2ccccc21	-1	-19	-0.73	-2	-29	-2.9
Cc1nc2c(cnn2-c2ccccc2Cl)c(=O)n1-c1ccc(N2CCC(C)CC2)cc1	-3	-6	-1.8	-2	1	-0.93
Cc1ccc(-c2nnc(SCC(=O)NNC(=O)COc3cccc(C)c3)n2C)cc1	x	x	1	-1	x	0.032
CCOc1ccccc1N1CCN(C(=O)Nc2ccc(F)c(Cl)c2)CC1	0	10	-0.51	-1	6	-4.1*
Cc1cccc(S(=O)(=O)NCCC(=O)OC(C)C(=O)NC(=O)NC2CCCCC2)c1 (stereo unspecified)	0	-10	0.18	0	14	-7.8*
COc1ccccc1C(c1nnnn1CCc1ccccc1)N1CCCCCC1 (stereo unspecified)	-2	-4	-2	-3	0	-9*
Clc1ccc(Cn2ncc3c(NCc4ccco4)ncnc32)c(Cl)c1	-7	13	x	-3	-20	-5.8*
Cc1ccc(OCc2nnc(SCC(=O)Nc3cccc4ccccc34)n2-c2ccccc2)cc1	x	x	-1.3	6.3*	-19	-3.7
Cc1ccc(SCCNS(=O)(=O)c2ccc3c(c2)OCCO3)cc1	x	x	-0.56	-4	9	-6.9*
NC(=O)C1(N2CCCCC2)CCN(C(=O)CSc2nc3ccccc3s2)CC1	-5	14	-0.06	-3	-2	x
CCCCn1c(NC(=O)CC)c(C#N)c2nc3ccccc3nc21	35	-7	-0.02	-6	10	0.27
N#Cc1ccccc1Sc1ccccc1C(=O)Nc1ccc(Br)cc1	-1	-3	-3.5*	-1	x	x
O=C(NCc1ccco1)C(c1ccco1)N(C(=O)Cn1nnc2ccccc21)c1ccc2c(c1)CCC2 (stereo unspecified)	x	x	-1.8	x	3	-4.3*
Cc1cc(C)cc(NC(=O)CSc2nnc(Cc3cccn3C)n2-c2ccc(F)cc2)c1	6	11	x	-3	-3	-13*
COc1ccccc1CNC(=O)C(=O)NCC1OCCN1S(=O)(=O)c1ccc2c(c1)OCCO2 (stereo unspecified)	x	x	x	-1	x	0.47
COc1ccccc1N1CCN(CC(O)COc2ccc3c(c2)CCC3)CC1 (stereo unspecified)	2	-3	0.88	-5	1	-6.1*
SMILES	CD11b adhes enh	CD11b adhes inh	Pyk2 oligo antag	MRP-1 activ	MRP reversal	Cav32 inh
CC(C)(C)n1ncc2c(=O)n(CC(=O)Nc3ccc(Cl)cc3)cnc21	4	-14	-1.3	0	-30	-9.5*
Cc1nc2sccn2c1-c1csc(NCc2ccccc2)n1	-9	109*	0.46	-3	19	-2.4
C/C(=N/NC(=O)c1cc2ccccc2cc1O)C1C(=O)c2ccccc2C1=O	73	-3	-1.3	-2	-5	-5.9*
Cc1ccc(CCNC(=O)C2CCCN(C(=O)c3cc4sccc4n3C)C2)cc1 (stereo unspecified)	6	-39	-0.43	0	x	-4.8*
CC(C)CC(=O)NC(=S)N(Cc1ccccc1)Cc1ccccc1	x	x	x	-1	x	x
COc1cccc(N(CC(=O)Nc2ccc3c(c2)OCO3)S(=O)(=O)c2ccccc2)c1	0	-4	-3.1*	-1	x	1.1
N#C/C(=C/c1ccc(Sc2nc3ccccc3[nH]2)o1)c1cccc(Br)c1	1	3	-3.1*	-6	-25	-2.1
O=C(Nc1nnc(C2CC2)s1)c1cc(S(=O)(=O)N2CCN(c3ccccc3)CC2)ccc1Cl	x	x	-1	2	-14	-0.22
CCc1cccc(NC(=O)Cn2cccc2)c1	-7	2	-0.79	-3	-15	0.13
Cn1cccc1-c1nc2ccccc2n1Cc1ccccc1	-1	7	-0.57	-2	2	-4.7*
COc1ccc(/C=N/NC(=O)c2cc(C)on2)c2ccccc12	x	x	-0.45	-1	x	0.12
Cc1ccc(/C=C/C(=O)Nc2nn[nH]n2)o1	x	x	x	-2	x	x
CCN(CC)c1nc2ccccc2nc1C(C#N)C(=O)NCCc1ccccc1 (stereo unspecified)	20	7	-0.09	-2	18	-3.7
COc1cc2c3nnc(-c4ccc(F)cc4)c-3cn(Cc3ccc(C)cc3)c2cc1OC	3	30	x	-4	-7	-5.8*
COc1ccc(OC)c(S(=O)(=O)N(C)CC(=O)Nc2ccccc2OC)c1	2	-6	-0.43	-1	-5	1.2
COc1ccc(C2CC(c3ccc(Cl)cc3)n3nc(N)nc3N2)cc1 (stereo unspecified)	-2	-6	x	30*	24	1.4
CCCCCn1c(CN2CCN(c3cccc(Cl)c3)CC2)nc2c1c(=O)n(C)c(=O)n2C	-5	12	-0.02	x	25	-4.1
CC1CCCC(C)N1C(=O)CSc1nnc(COc2ccccc2)n1-c1ccccc1 (stereo unspecified)	0	-13	-0.73	-1	11	-3.5*
CCCCn1c(SCC(=O)N2CCC(C)CC2)nc2cc(S(N)(=O)=O)ccc21	-5	-7	0	-1	8	-0.13
CCOc1ccccc1Nc1nc(N)nc(CSc2nccc(C)n2)n1	-2	6	0.31	0	-7	-0.4
Cc1cccc(NC(=O)c2cc(S(=O)(=O)c3ccccc3)ccc2Cl)c1	-4	-1	-0.23	-1	x	-5.6*
COP(=O)(OC)c1nc(-c2cccc3ccccc23)oc1N1CCOCC1	x	x	x	-2	x	x
C/C(CC(=O)N1CCN(C=O)CC1)=N\NC(=O)c1cc2ccccc2cc1O	-1	-8	x	-5	x	x
CCc1cccc(CC)c1C(O)c1cccnc1 (stereo unspecified)	x	x	x	-1	x	x
Cc1ccc(/C=C2\SC(=S)N(CCC(=O)NNS(=O)(=O)c3ccc(C)cc3)C2=O)cc1	8	-12	x	5.7*	x	x
